# Reference: publication PMC11062922 (Nature Chemical Biology, 2023)
# Read-outs that look alike come from different tables or passages of the source.
# How the values were obtained:
# Design in all cases: species or system human, MV4-11 + K-562 + COLO205 + SK-N-BE2 + OVCAR-8
# ADRBK1 = details: read-out: apparent Kd; compound concentrations: 100 nM and 1000 nM (sheet 'Samples'), CATDS: 5.9509771658031299E-2; n = 1
# AKT1 = details: read-out: apparent Kd; compound concentrations: 100 nM and 1000 nM (sheet 'Samples'), CATDS: 5.9095519599072298E-2; n = 1
# AKT2 = details: read-out: apparent Kd; compound concentrations: 100 nM and 1000 nM (sheet 'Samples'), CATDS: 5.77170152352365E-2; n = 1
# AKT3 = details: read-out: apparent Kd; compound concentrations: 100 nM and 1000 nM (sheet 'Samples'), CATDS: 5.2731999581220101E-2; n = 1
# CDK17 = details: read-out: apparent Kd; compound concentrations: 100 nM and 1000 nM (sheet 'Samples'), CATDS: 5.5041868266542698E-2; n = 1
# CDK6 = details: read-out: apparent Kd; compound concentrations: 100 nM and 1000 nM (sheet 'Samples'), CATDS: 5.9987442985443201E-2; n = 1
# CDKL5 = details: read-out: apparent Kd; compound concentrations: 100 nM and 1000 nM (sheet 'Samples'), CATDS: 5.3023462381207802E-2; n = 1
# CSNK1A1 = details: read-out: apparent Kd; compound concentrations: 100 nM and 1000 nM (sheet 'Samples'), CATDS: 5.2392632468863803E-2; n = 1
# MAP2K1 = details: read-out: apparent Kd, compound concentrations: 100 nM and 1000 nM (sheet 'Samples'), n = 1
# MAP2K2 = details: read-out: apparent Kd, n = 1
# MET = details: read-out: apparent Kd; compound concentrations: 100 nM and 1000 nM (sheet 'Samples'), CATDS: 5.0838558886591501E-2; n = 1
# NNT = details: read-out: apparent Kd; compound concentrations: 100 nM and 1000 nM (sheet 'Samples'), CATDS: 6.8732534109556695E-2; n = 1
# NQO1 = details: read-out: apparent Kd; compound concentrations: 100 nM and 1000 nM (sheet 'Samples'), CATDS: 6.20542756151947E-2; n = 1
# PIP4K2C = details: read-out: apparent Kd; compound concentrations: 100 nM and 1000 nM (sheet 'Samples'), CATDS: 5.5359350052651503E-2; n = 1
# PRKAG2 = details: read-out: apparent Kd; compound concentrations: 100 nM and 1000 nM (sheet 'Samples'), CATDS: 6.3549748711714801E-2; n = 1
# RAB6A;RAB6B = details: read-out: apparent Kd; compound concentrations: 100 nM and 1000 nM (sheet 'Samples'), CATDS: 6.9234988104968295E-2; n = 1
# VDAC3 = details: read-out: apparent Kd; compound concentrations: 100 nM and 1000 nM (sheet 'Samples'), CATDS: 6.3375606463047907E-2; n = 1
# ADK = details: read-out: apparent Kd, n = 1
# CLK1 = details: read-out: apparent Kd; compound concentrations: 100 nM and 1000 nM (sheet 'Samples'), CATDS: 5.4208995397741003E-2; n = 1
# DYRK1A = details: read-out: apparent Kd; compound concentrations: 100 nM and 1000 nM (sheet 'Samples'), CATDS: 5.0124883186775999E-2; n = 1
# GSK3A = details: read-out: apparent Kd; compound concentrations: 100 nM and 1000 nM (sheet 'Samples'), CATDS: 9.7790905070532702E-2; n = 1
# GSK3B = details: read-out: apparent Kd; compound concentrations: 100 nM and 1000 nM (sheet 'Samples'), CATDS: 0.116009702502103; n = 1
# ICK = details: read-out: apparent Kd, n = 1
# NQO2 = details: read-out: apparent Kd, n = 1
# PRKCA = details: read-out: apparent Kd; compound concentrations: 100 nM and 1000 nM (sheet 'Samples'), CATDS: 0.15913397901311099; n = 1
# PRKCB = details: read-out: apparent Kd; compound concentrations: 100 nM and 1000 nM (sheet 'Samples'), CATDS: 9.8351239927142994E-2; n = 1
# PRKCD = details: read-out: apparent Kd; compound concentrations: 100 nM and 1000 nM (sheet 'Samples'), CATDS: 0.131457549494816; n = 1
# PRKCQ = details: read-out: apparent Kd; compound concentrations: 100 nM and 1000 nM (sheet 'Samples'), CATDS: 0.25317838429330802; n = 1
# RPS6KA6 = details: read-out: apparent Kd; compound concentrations: 100 nM and 1000 nM (sheet 'Samples'), CATDS: 0.14606611193567601; n = 1
# RPS6KB1 = details: read-out: apparent Kd; compound concentrations: 100 nM and 1000 nM (sheet 'Samples'), CATDS: 4.9333736806527098E-2; n = 1
# CAMK2B = details: read-out: apparent Kd; compound concentrations:100 nM and 1000 nM (sheet 'Samples'); n = 1
# CAMK2D = details: read-out: apparent Kd; compound concentrations:100 nM and 1000 nM (sheet 'Samples'); n = 1
# CSNK1G1 = details: read-out: apparent Kd; compound concentrations:100 nM and 1000 nM (sheet 'Samples'); n = 1
# EIF2AK1 = details: read-out: apparent Kd; compound concentrations:100 nM and 1000 nM (sheet 'Samples'); n = 1
# ERN2 = details: read-out: apparent Kd; compound concentrations:100 nM and 1000 nM (sheet 'Samples'); n = 1
# FN3KRP = details: read-out: apparent Kd; compound concentrations:100 nM and 1000 nM (sheet 'Samples'); n = 1
# FN3K = details: read-out: apparent Kd; compound concentrations:100 nM and 1000 nM (sheet 'Samples'); n = 1
# LATS1 = details: read-out: apparent Kd; compound concentrations:100 nM and 1000 nM (sheet 'Samples'); n = 1
# MAPK3 = details: read-out: apparent Kd; compound concentrations:100 nM and 1000 nM (sheet 'Samples'); n = 1
# NEK2 = details: read-out: apparent Kd; compound concentrations:100 nM and 1000 nM (sheet 'Samples'); n = 1
# NUAK1 = details: read-out: apparent Kd; compound concentrations:100 nM and 1000 nM (sheet 'Samples'); n = 1
# PAK6 = details: read-out: apparent Kd; compound concentrations:100 nM and 1000 nM (sheet 'Samples'); n = 1
# PBK = details: read-out: apparent Kd; compound concentrations:100 nM and 1000 nM (sheet 'Samples'); n = 1
# PDXK = details: read-out: apparent Kd; compound concentrations:100 nM and 1000 nM (sheet 'Samples'); n = 1
# PFKP = details: read-out: apparent Kd; compound concentrations:100 nM and 1000 nM (sheet 'Samples'); n = 1
# PRKX;PRKY = details: read-out: apparent Kd; compound concentrations:100 nM and 1000 nM (sheet 'Samples'); n = 1
# TESK1 = details: read-out: apparent Kd; compound concentrations:100 nM and 1000 nM (sheet 'Samples'); n = 1
# TP53RK = details: read-out: apparent Kd; compound concentrations:100 nM and 1000 nM (sheet 'Samples'); n = 1
# [1] = compound concentrations:100 nM and 1000 nM (sheet 'Samples')
structure (smiles),measurement,setting,value
N#Cc1c(NC(=O)CN2CCOCC2)sc2c1CCCC2.O=C(O)C(=O)O [SB-657836-AAA],potency estimated from few doses,ADRBK1,1.68 µM
same,potency estimated from few doses,AKT1,1.7 µM
same,potency estimated from few doses,AKT2,1.79 µM
same,potency estimated from few doses,AKT3,2.17 µM
same,potency estimated from few doses,CDK17,1.97 µM
same,potency estimated from few doses,CDK6,1.65 µM
same,potency estimated from few doses,CDKL5,2.14 µM
same,potency estimated from few doses,CSNK1A1,2.2 µM
same,potency estimated from few doses,MAP2K1; CATDS: 5.50231746712945E-2,1.98 µM
same,potency estimated from few doses,"MAP2K2; compound concentrations: 100 nM and 1000 nM (sheet 'Samples'), CATDS: 7.31538140973165E-2",1.15 µM
same,potency estimated from few doses,MET,2.37 µM
same,potency estimated from few doses,NNT,1.28 µM
same,potency estimated from few doses,NQO1,1.55 µM
same,potency estimated from few doses,PIP4K2C,1.95 µM
same,potency estimated from few doses,PRKAG2,1.48 µM
same,potency estimated from few doses,RAB6A;RAB6B,1.26 µM
same,potency estimated from few doses,VDAC3,1.49 µM
Cn1cc(C2=C(c3cn(CCCNC(=N)N)c4ccccc34)C(=O)NC2=O)c2ccccc21 [RO0318352-000],potency estimated from few doses,"ADK; compound concentrations: 100 nM and 1000 nM (sheet 'Samples'), CATDS: 5.0768617440539301E-2",1.42 µM
same,potency estimated from few doses,CLK1,1.01 µM
same,potency estimated from few doses,DYRK1A,1.53 µM
same,potency estimated from few doses,GSK3A,0.125 µM
same,potency estimated from few doses,GSK3B,0.0837 µM
same,potency estimated from few doses,"ICK; compound concentrations: 100 nM and 1000 nM (sheet 'Samples'), CATDS: 5.3965454645481803E-2",1.04 µM
same,potency estimated from few doses,"NQO2; compound concentrations: 100 nM and 1000 nM (sheet 'Samples'), CATDS: 5.4334591839862598E-2",1 µM
same,potency estimated from few doses,PRKCA,0.0451 µM
same,potency estimated from few doses,PRKCB,0.124 µM
same,potency estimated from few doses,PRKCD,0.0644 µM
same,potency estimated from few doses,PRKCQ,0.0217 µM
same,potency estimated from few doses,RPS6KA6,0.0526 µM
same,potency estimated from few doses,RPS6KB1,1.67 µM
C[C@@H](c1ccccc1)[C@@H](C(=O)Nc1ccc(I)cc1F)N1C(=O)N[C@H](c2ccc(OC[C@H](O)CO)cc2)C1=O [RO5068760-000],potency estimated from few doses,ADK; [1],1 µM
same,potency estimated from few doses,CAMK2B,0.544 µM
same,potency estimated from few doses,CAMK2D,0.45 µM
same,potency estimated from few doses,CSNK1G1,2.04 µM
same,potency estimated from few doses,EIF2AK1,1.39 µM
same,potency estimated from few doses,ERN2,1.17 µM
same,potency estimated from few doses,FN3KRP,0.959 µM
same,potency estimated from few doses,FN3K,1.2 µM
same,potency estimated from few doses,ICK; [1],1.31 µM
same,potency estimated from few doses,LATS1,1.76 µM
same,potency estimated from few doses,MAP2K1; CATDS: 0.123510753631687,0.183 µM
same,potency estimated from few doses,MAP2K2; [1],0.165 µM
same,potency estimated from few doses,MAPK3,1.33 µM
same,potency estimated from few doses,NEK2,1.57 µM
same,potency estimated from few doses,NQO2; [1],0.787 µM
same,potency estimated from few doses,NUAK1,1.92 µM
same,potency estimated from few doses,PAK6,1.73 µM
same,potency estimated from few doses,PBK,2.03 µM
same,potency estimated from few doses,PDXK,0.612 µM
same,potency estimated from few doses,PFKP,2.22 µM
same,potency estimated from few doses,PRKX;PRKY,1.13 µM
same,potency estimated from few doses,TESK1,0.543 µM
same,potency estimated from few doses,TP53RK,1.62 µM
